Values joined by “and” are separate entries in the source; they are usually repeats but may differ in a detail not shown here. Equal values may be shown once. Active and inactive are the calls of the source.
Experiments:
[1] = test system: PRMT1 (protein arginine N-methyltransferase 1); assay: PRMT1 binders on small-molecule microarrays, primary screen, biochemical, small-molecule microarray, 635 nm fluorescence (AID 1088); details: small-molecule microarray binding, higher = more signal;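 further: binding of Prmt1 protein to compounds spotted on small-molecule microarray slides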
[2] = yeast growth modulation, basal conditions, primary screen, YJM789 clinical isolate, OD600, 24 h (AID 1089);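 further: growth of clinical yeast isolate S. cerevisiae YJM 789 seeded 1000 cells per well; test concentration not given here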; details: S. cerevisiae YJM789 growth; higher = more signal, called active from +8 up or from −8 down unless noted
[3] = fission yeast growth modulation, primary screen, strain 972, OD600, 24 h, no modulator (AID 1090);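 further: basal condition with compound alone and no growth modifier present; test concentration not given here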; details: S. pombe 972 growth; higher = more signal, called active from +8 up or from −8 down unless noted
[4] = S. cerevisiae growth modulation with rapamycin, primary screen, strain BY4716, OD600, 96 h (AID 1091); details: higher = more signal, called active from +8 up or from −8 down unless noted; further: test concentration not given here
[5] = molecular target: Torsin-1A-interacting protein 2 (Homo sapiens) (UniProt Q8NFQ8); assay: LULL1 binders on small-molecule microarray, primary screen, cell lysate, human LULL1 lysate, 635/667 nm fluorescence (AID 1092); details: hLULL1 lysate binding, 635 nm fluorescence, higher = more signal;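 further: probe is lysate of COS7 cells overexpressing human LULL1; score merges per-feature 667 nm fluorescence with signal-to-noise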
Torsin-1A-interacting protein 2 (Homo sapiens), sequence (Q8NFQ8 whole entry, looked up): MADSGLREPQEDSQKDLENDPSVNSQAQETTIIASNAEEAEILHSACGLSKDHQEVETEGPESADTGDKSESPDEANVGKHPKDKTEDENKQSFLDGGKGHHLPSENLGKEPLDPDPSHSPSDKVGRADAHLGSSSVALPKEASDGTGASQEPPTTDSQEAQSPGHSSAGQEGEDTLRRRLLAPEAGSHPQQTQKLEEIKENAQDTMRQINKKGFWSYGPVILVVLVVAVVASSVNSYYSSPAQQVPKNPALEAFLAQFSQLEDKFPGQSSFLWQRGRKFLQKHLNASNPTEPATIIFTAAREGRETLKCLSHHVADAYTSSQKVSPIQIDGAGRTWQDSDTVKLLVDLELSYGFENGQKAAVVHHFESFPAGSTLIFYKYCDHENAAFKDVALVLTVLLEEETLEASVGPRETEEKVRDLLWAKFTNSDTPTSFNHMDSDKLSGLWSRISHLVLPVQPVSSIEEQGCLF

[6] = E. coli growth modulation, two-sided OD650, primary screen, E. coli filamentation project, strain DRC41, 24 h (AID 1093); details: OD650, 24 h; higher = more signal, called active from +8 up or from −8 down unless noted;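 further: MC1000 strain lacking acrAB efflux and sulA so SOS filamentation is blocked; test concentration not given here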
[7] = small-molecule microarray binders of probe aLefty2, primary screen, biochemical, biotinylated probe, 635/667 nm fluorescence (AID 1094); details: higher = more signal; small-molecule microarray, probe aLefty2, fluorescence unless noted;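 further: score merges spot fluorescence near 667 nm with spot signal-to-noise ratio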
[8] = test system: Noggin (protein binding on small-molecule microarray); assay: Noggin binders on small-molecule microarray, primary screen, biochemical, 635/667 nm fluorescence (AID 1095); details: 635 nm fluorescence, higher = more signal;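 further: score merges 667 nm feature fluorescence with signal to noise over triplicate slides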
[9] = molecular target: Neurogenic locus notch homolog protein 3 (Homo sapiens) (UniProt Q9UM47); assay: NOTCH3 binders on small-molecule microarray, primary screen, biochemical, 635/667 nm fluorescence (AID 1096); details: NOTCH3 binding, 635 nm fluorescence, higher = more signal
Neurogenic locus notch homolog protein 3 (Homo sapiens), sequence (Q9UM47 whole entry, looked up): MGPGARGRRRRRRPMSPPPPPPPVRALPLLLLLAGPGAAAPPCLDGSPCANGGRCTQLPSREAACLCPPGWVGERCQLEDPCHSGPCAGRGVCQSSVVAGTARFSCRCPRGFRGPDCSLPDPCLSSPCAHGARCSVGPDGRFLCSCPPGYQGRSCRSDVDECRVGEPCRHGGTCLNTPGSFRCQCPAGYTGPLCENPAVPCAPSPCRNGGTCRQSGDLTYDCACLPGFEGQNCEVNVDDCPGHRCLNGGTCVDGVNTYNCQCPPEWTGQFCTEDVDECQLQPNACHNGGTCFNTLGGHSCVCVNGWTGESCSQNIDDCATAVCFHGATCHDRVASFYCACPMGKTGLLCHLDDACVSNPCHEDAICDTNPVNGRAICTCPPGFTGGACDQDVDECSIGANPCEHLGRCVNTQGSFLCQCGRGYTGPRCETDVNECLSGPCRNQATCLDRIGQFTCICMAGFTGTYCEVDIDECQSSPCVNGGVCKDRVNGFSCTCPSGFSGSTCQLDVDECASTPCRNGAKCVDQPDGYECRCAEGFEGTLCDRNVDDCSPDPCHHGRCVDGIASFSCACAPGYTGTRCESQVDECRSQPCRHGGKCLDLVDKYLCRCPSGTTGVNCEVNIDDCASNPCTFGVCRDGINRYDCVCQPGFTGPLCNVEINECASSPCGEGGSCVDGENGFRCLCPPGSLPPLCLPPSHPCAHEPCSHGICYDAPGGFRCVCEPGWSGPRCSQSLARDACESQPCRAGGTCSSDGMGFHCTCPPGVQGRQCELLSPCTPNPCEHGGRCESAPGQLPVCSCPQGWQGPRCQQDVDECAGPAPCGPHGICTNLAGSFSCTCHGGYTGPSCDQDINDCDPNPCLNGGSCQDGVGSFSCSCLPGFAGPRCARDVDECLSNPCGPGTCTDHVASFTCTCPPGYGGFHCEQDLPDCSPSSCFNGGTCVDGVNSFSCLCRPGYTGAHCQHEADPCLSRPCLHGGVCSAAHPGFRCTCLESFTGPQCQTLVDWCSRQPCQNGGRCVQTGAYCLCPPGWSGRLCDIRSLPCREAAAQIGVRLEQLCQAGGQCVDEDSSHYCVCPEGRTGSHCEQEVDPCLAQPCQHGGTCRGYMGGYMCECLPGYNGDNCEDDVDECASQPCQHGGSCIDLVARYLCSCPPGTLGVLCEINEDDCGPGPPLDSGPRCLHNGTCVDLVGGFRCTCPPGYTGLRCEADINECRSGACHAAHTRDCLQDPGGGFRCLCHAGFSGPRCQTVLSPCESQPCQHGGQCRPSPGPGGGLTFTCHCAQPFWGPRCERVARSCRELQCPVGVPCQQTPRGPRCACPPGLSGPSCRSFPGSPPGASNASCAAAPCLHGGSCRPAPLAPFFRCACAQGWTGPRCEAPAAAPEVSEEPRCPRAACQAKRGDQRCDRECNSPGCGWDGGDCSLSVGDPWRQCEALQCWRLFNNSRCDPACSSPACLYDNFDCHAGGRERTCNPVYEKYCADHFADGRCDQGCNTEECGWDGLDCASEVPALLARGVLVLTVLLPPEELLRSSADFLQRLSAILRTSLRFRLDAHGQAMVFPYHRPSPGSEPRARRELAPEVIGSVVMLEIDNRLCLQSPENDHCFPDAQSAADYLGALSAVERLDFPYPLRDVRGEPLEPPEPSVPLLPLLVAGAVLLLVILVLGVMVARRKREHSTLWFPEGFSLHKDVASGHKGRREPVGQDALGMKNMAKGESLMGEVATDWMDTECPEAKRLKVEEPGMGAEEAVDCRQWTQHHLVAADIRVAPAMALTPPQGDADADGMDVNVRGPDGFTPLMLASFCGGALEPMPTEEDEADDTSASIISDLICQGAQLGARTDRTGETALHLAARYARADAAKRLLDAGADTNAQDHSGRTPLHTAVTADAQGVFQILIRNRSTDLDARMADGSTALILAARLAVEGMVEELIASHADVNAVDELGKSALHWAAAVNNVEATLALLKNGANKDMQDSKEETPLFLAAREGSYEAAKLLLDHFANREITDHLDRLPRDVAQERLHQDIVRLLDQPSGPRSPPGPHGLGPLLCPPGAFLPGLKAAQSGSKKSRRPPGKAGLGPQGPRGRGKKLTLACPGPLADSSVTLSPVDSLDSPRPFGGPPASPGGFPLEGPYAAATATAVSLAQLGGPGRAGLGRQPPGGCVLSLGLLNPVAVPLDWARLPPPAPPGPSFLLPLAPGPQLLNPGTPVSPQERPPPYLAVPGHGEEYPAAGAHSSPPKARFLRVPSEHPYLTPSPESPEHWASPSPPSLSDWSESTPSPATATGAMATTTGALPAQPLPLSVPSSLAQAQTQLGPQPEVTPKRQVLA

[10] = small-molecule microarray binders of probe aEGFR, primary screen, biochemical, biotinylated probe, 635/667 nm fluorescence (AID 1097); details: higher = more signal; small-molecule microarray, probe aEGFR, fluorescence unless noted;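 further: probe is a biotinylated anti-EGFR antibody binding compounds printed on slides; score combines fluorescence near 667 nm and signal to noise of each spot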
[11] = test system: Plasmodium falciparum Sir2 (PF13_0152, Sir2A); assay: pfSir2 binders on small-molecule microarrays, primary screen, biochemical, small-molecule microarray, 635 nm fluorescence (AID 1098); details: small-molecule microarray binding, fluorescence 635 nm; higher = more signal;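 further: score merges spot fluorescence intensity with its signal-to-noise ratio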
[12] = small-molecule microarray binders of probe aDKK1, primary screen, biochemical, biotinylated probe, 635/667 nm fluorescence (AID 1099); details: higher = more signal; small-molecule microarray, probe aDKK1, fluorescence unless noted;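 further: score merges 667nm spot fluorescence with signal to noise across triplicate slides; reference of the scale not given here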
[13] = small-molecule microarray binders of probe aCHRDL2, primary screen, biochemical, biotinylated probe, 635/667 nm fluorescence (AID 1100); details: higher = more signal; small-molecule microarray, probe aCHRDL2, fluorescence unless noted
[14] = splicing luciferase reporter signal modulators, primary screen, spliceosome inhibition project, cell-based, HEK293, splice +/- reporter (AID 1101); details: luminescence, 24 h; higher = more signal, called active from +8 up or from −8 down unless noted;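 further: HEK293 cells carrying a splicing-competent luciferase reporter gene; test concentration not given here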
[15] = molecular target: Fibroblast growth factor 10 (Homo sapiens) (UniProt O15520); assay: FGF10 binders on small-molecule microarrays, primary screen, biochemical, small-molecule microarray, 635 nm fluorescence (AID 1102); details: FGF10 binding, fluorescence 635 nm, higher = more signal
Fibroblast growth factor 10 (Homo sapiens), sequence (O15520 whole entry, looked up): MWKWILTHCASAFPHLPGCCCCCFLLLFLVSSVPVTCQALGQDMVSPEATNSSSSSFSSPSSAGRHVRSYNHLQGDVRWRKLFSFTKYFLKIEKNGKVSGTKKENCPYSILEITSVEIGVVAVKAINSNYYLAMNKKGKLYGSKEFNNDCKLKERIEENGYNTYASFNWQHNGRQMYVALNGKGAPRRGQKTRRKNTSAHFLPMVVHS

[16] = test system: glycogen synthase kinase-3 (GSK3A per assay name; protocol says GSK3B); assay: GSK3 binders on small-molecule microarrays, primary screen, biochemical, small-molecule microarray, 635 nm fluorescence, GSK3A (AID 1103); details: small-molecule microarray binding, fluorescence 635 nm; higher = more signal; further: the record names both GSK3A and GSK3B
[17] = molecular target: Epidermal growth factor receptor (Homo sapiens) (UniProt P00533); assay: EGFR binders on small-molecule microarrays, primary screen, biochemical, small-molecule microarray, 635 nm fluorescence (AID 1104); details: EGFR binding, higher = more signal;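 further: score merges 667 nm emission intensity with spot signal to noise over triplicate slides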
Epidermal growth factor receptor (Homo sapiens), sequence (P00533 whole entry, looked up): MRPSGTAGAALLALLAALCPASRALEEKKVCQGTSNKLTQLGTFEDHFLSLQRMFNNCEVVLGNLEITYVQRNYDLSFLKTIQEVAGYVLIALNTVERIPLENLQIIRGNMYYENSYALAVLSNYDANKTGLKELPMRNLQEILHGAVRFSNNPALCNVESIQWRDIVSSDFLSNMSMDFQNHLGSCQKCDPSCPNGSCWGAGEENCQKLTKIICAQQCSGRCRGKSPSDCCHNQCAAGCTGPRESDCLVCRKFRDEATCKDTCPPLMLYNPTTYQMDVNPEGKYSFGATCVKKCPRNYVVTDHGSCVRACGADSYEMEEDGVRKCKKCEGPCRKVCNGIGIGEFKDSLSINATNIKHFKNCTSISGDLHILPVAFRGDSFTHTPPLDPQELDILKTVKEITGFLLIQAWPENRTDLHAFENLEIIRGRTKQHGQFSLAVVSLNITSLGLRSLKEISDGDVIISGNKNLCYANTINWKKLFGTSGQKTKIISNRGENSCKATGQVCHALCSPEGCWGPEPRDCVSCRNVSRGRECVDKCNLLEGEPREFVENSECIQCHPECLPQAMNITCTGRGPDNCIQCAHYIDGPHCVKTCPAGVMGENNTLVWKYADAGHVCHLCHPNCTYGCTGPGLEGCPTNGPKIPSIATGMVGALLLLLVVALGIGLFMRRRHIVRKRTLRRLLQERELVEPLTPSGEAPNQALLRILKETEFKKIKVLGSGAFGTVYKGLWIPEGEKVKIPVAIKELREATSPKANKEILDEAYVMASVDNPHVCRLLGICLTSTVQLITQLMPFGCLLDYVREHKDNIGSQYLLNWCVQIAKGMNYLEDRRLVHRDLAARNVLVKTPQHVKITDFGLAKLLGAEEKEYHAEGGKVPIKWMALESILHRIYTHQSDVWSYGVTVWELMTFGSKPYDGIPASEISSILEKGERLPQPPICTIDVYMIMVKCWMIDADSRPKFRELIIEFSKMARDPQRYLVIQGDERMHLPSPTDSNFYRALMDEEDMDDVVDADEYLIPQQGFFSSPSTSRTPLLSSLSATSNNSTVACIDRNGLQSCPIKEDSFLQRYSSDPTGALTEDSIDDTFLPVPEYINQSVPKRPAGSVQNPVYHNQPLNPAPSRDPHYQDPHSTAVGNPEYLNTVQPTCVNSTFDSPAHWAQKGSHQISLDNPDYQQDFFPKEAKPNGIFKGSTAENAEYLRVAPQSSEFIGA

[18] = molecular target: Follistatin-related protein 3 (Homo sapiens) (UniProt O95633); assay: FSTL3 binders on small-molecule microarrays, primary screen, biochemical, small-molecule microarray, 635 nm fluorescence (AID 1105); details: FSTL3 binding, higher = more signal;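 further: score merges emission near 667 nm and signal to noise per printed spot across three slides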
Follistatin-related protein 3 (Homo sapiens), sequence (O95633 whole entry, looked up): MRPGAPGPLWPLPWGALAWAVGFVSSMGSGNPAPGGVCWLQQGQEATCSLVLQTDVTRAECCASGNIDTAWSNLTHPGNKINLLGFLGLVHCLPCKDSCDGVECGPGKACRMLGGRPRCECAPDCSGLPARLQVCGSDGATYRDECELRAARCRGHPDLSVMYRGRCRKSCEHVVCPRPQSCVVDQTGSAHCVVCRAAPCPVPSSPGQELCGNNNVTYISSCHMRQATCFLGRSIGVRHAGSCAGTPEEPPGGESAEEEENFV

[19] = molecular target: Dickkopf-related protein 1 (Homo sapiens) (UniProt O94907); assay: DKK1 binders on small-molecule microarrays, primary screen, biochemical, small-molecule microarray, 635 nm fluorescence scan (AID 1106); details: DKK1 binding, higher = more signal;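 further: score merges emission near 667 nm with signal to noise over three replicate slides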
Dickkopf-related protein 1 (Homo sapiens), sequence (O94907 whole entry, looked up): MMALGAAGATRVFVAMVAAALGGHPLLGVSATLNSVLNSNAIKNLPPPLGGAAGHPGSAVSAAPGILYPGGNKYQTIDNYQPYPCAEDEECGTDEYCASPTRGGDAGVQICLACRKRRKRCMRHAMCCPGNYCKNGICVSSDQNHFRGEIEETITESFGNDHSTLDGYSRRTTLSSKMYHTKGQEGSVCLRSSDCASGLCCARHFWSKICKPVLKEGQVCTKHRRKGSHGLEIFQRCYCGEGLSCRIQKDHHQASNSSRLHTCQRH

[20] = test system: Inhibin beta A chain (activin A); assay: INHBA (activin A) binders on microarrays, primary screen, biochemical, small-molecule microarray, 635 nm fluorescence scan (AID 1107); details: small-molecule microarray binding, higher = more signal;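 further: mouse activin A protein probed at 4.33 µg/mL on printed slides; score merges bound-protein fluorescence near 667 nm with spot signal-to-noise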

Row | Compound | composite z-score [1] | z-score [2] | z-score [3] | z-score [4] | composite z-score [5] | z-score [6] | composite z-score [7] | composite z-score [8] | composite z-score [9] | composite z-score [10] | composite z-score [11] | composite z-score [12] | composite z-score [13] | z-score [14] | composite z-score [15] | composite z-score [16] | composite z-score [17] | composite z-score [18] | composite z-score [19] | composite z-score [20]
1 | CC1N(P(=O)(c2ccccc2)c2ccccc2)CC(O)(c2ccccc2)CC12CC2 (stereo not given) | 0.453 and -1.07 | 0.401 (inactive) and -2.96 (inactive) | 0.614 (inactive) and -1.46 (inactive) | 0.973 (inactive) and 0.0418 (inactive) | 3.87 and 3.05 | -0.476 (inactive) and -0.172 (inactive) | 0.084 and 0.644 | -1.15 and -1.06 | -1.14 and -0.154 | -0.0565 and 0.174 | 0.639 and 0.752 | -0.135 and 1 | 0.938 and 1.14 | 0.255 (inactive) and -4.15 (inactive) | -0.115 and 0.145 | -0.0785 and -0.283 | -0.678 and 0.158 | -1.67 and -0.931 | -0.657 and -0.814 | 0.388 and 1.1
2 | COC(=O)[C@H]1[C@H](c2ccccc2)C(=O)[C@]2(O)c3ccccc3O[C@@]12c1ccccc1 | -0.371 | -1.36 (inactive) | -0.83 (inactive) | -0.713 (inactive) | 0.582 | 0.0043 (inactive) | -0.267 | 0.372 | 0.667 | -0.12 | 0.219 | -0.291 | -0.463 | -1.58 (inactive) | 0.37 | 0.423 | 0.437 | 0.419 | 0.314 | -0.228
3 | CCCc1cc2c(n1Cc1cccc(Cl)c1)C(C)C1CN(C(=O)c3ccccc3)C(C)(C(=O)OC)C21 (stereo not given) | -0.287 | -0.319 (inactive) | 0.431 (inactive) | 0.282 (inactive) | 3.21 | -0.449 (inactive) | 0.411 | -0.146 | 1.11 | 0.118 | 0.922 | 1.37 | 1.54 | -3.44 (inactive) | 0.368 | 0.146 | -0.458 | -0.0989 | -1.61 | 1.24
4 | O=P(c1ccccc1)(c1ccccc1)N1CC2(CC2)CC(O)(c2ccccc2)C1 (stereo not given) | -0.25 | -1.51 (inactive) | -1.4 (inactive) | -1.9 (inactive) | 3.57 | -0.0435 (inactive) | -0.0208 | -0.62 | 0.498 | 0.066 | 0.68 | 0.704 | 0.969 | -3.24 (inactive) | 0.11 | -0.487 | -0.48 | -0.672 | -0.673 | 0.72
5 | CCCc1cc2c(n1Cc1ccc(C)cc1)C(C)C1CN(C(=O)c3ccccc3)C(C)(C(=O)OC)C21 (stereo not given) | 0.0451 | -1.78 (inactive) | 0.625 (inactive) | -0.689 (inactive) | 3.08 | -0.694 (inactive) | 1.02 | -0.366 | 1.11 | 0.834 | -0.232 | 1.69 | 1.46 | -3.92 (inactive) | 1.15 | 0.0952 | 0.234 | 1.12 | -0.0627 | 1.28
6 | CN1CCc2nc(CO)c(CO)cc2C1 | -0.121 | 0.909 (inactive) | 0.772 (inactive) | 1.47 (inactive) | 0.277 | 0.077 (inactive) | -0.0912 | 0.543 | 0.765 | 0.0668 | -0.0844 | 0.0703 | -0.445 | 0.261 (inactive) | 0.297 | 0.702 | 0.514 | 0.51 | 0.323 | -0.0175
7 | CCOC(=O)[C@H]1CC=C2C(=O)Oc3ccccc3[C@@H]21 | -0.162 | -1.73 (inactive) | -5.83 (inactive) | -1.99 (inactive) | 1.55 | -0.0576 (inactive) | -0.134 | -1.09 | 0.0681 | -0.174 | -0.283 | -0.295 | 0.521 | -0.0119 (inactive) | -0.375 | -0.45 | -0.695 | -0.77 | -1.06 | 0.0965
8 | C[C@H]1O[C@H]2C3=C(C(=O)[C@@H]4O[C@@H]4[C@@H]3O)[C@@H]1[C@@H]1[C@@H](C)OC=C3[C@@H](O)[C@H]4O[C@H]4C(=O)[C@]312 | -1.42 | -1.16 (inactive) | -0.568 (inactive) | -0.584 (inactive) | -0.697 | -0.529 (inactive) | -0.166 | -0.394 | -1.62 | -0.0238 | -0.373 | -0.416 | -0.399 | -1.89 (inactive) | -0.131 | -0.572 | -0.132 | -0.727 | 0.133 | 0.38
9 | CCCC=C(CCC)[C@@H](NP(=O)(c1ccccc1)c1ccccc1)c1ccccc1 | 0.905 | -0.564 (inactive) | 0.652 (inactive) | 0.0781 (inactive) | 0.732 | -0.431 (inactive) | -0.17 | 1.11 | 0.474 | -0.106 | 0.381 | -0.17 | 0.0101 | -1.55 (inactive) | 0.657 | 0.79 | 0.187 | 0.344 | -0.151 | 0.411
10 | CCCc1cc2c(n1Cc1ccco1)C(C)C1CN(C(=O)c3ccccc3)C(C)(C(=O)OC)C21 (stereo not given) | 0.254 | -0.0941 (inactive) | -0.154 (inactive) | 0.444 (inactive) | 2.03 | -0.773 (inactive) | 0.849 | 0.025 | 1.09 | 0.337 | 1.16 | 1.6 | 1.52 | 1.76 (inactive) | 0.505 | 1.02 | 0.437 | 0.715 | 0.512 | 1.57
11 | CCCc1cc2c(n1CCO)C(C)C1CN(C(=O)c3ccccc3)C(C)(C(=O)OC)C21 (stereo not given) | -0.147 | -0.28 (inactive) | 1.08 (inactive) | 0.158 (inactive) | 2.94 | -0.0807 (inactive) | 0.851 | -0.562 | 0.386 | 0.427 | 0.677 | 1.76 | 1.57 | -1.08 (inactive) | 0.0807 | -0.181 | -0.362 | 0.0815 | -0.369 | 1.24
12 | OCc1ccc(C2=CC(C3CC3)N(Cc3sc4ccccc4c3Cl)CC2)cc1 (stereo not given) | 1.56 | -0.102 (inactive) | -5.01 (inactive) | 1.47 (inactive) | 1.55 | -1.09 (inactive) | -0.0416 | 0.448 | 0.68 | -0.0493 | 1 | 0.0931 | 0.274 | -0.747 (inactive) | 0.458 | 0.979 | 0.417 | 0.48 | 0.8 | 1.04
13 | COC(=O)NCC=Cc1nc(CCC=CC(=O)O[C@H]2CC3CC(=O)O[C@@H](C=CCC(C)C)C[C@@H]4CC[C@H](C)[C@@H](C[C@@H](OC)C[C@H](C2)O3)O4)co1 | -1.35 | -1.77 (inactive) | -4.74 (inactive) | -0.209 (inactive) | -0.562 | 0.162 (inactive) | -0.174 | -0.593 | -2 | -0.201 | -0.466 | -0.445 | -0.42 | 0.659 (inactive) | -0.512 | -1.21 | -0.633 | -0.65 | -0.447 | 0.846
14 | CCOC(=O)[C@H]1CC=C2C(=O)Oc3ccc(Br)cc3[C@@H]21 | 1.41 | -24.8 (active) | -16.2 (active) | -1.8 (inactive) | 2.61 | -0.369 (inactive) | -0.183 | -0.701 | 0.428 | -0.249 | 1.07 | -0.0951 | 0.667 | 0.123 (inactive) | -0.79 | 0.254 | -1.34 | -1.51 | -1.48 | -1.85
15 | C=C(CC1(C(C)NP(=O)(c2ccccc2)c2ccccc2)CC1)c1ccccc1 (stereo not given) | 0.144 | -1.47 (inactive) | -5.37 (inactive) | -3 (inactive) | 3.44 | -0.74 (inactive) | -0.119 | -0.344 | 0.673 | -0.135 | 0.742 | 0.364 | 0.803 | -4.59 (inactive) | 0.623 | 0.0363 | -0.636 | -0.0868 | -0.237 | 0.853
16 | CN1CCC(c2ccc(CO)cc2)=CC1c1cccs1 (stereo not given) | -0.534 | -0.539 (inactive) | -2.27 (inactive) | 2.81 (inactive) | -1.32 | 0.358 (inactive) | -0.166 | 0.269 | 0.245 | -0.0828 | 0.0161 | -0.367 | -0.17 | -0.0418 (inactive) | -0.474 | -0.323 | 0.0626 | 0.152 | 1.55 | 0.917
